Measured values published in PubChem BioAssay AID504333 (National Center for Advancing Translational Sciences (NCATS), 2011).
The whole screen tested about 360,000 compounds, of which about 16,000 (4.4%) were called active. Inconclusive results (about 9%) are left out. Calls come from the whole dose curve; as a rule, active = well fitted inhibition curve with a large enough effect; inconclusive = small, poorly fitted or top-dose-only effect; inactive = no such curve, though single readings can be large or run the other way. The sample as a whole holds a higher share of actives than the screen did.

What follows are molecules tested against Bromodomain adjacent to zinc finger domain protein 2B (Homo sapiens) (UniProt Q9UIF8) (assay: qHTS Assay for Inhibitors of BAZ2B). Conditions: AlphaScreen BAZ2B-H3K14Ac peptide displacement; series mostly up to 114 µM.
Sequence of Bromodomain adjacent to zinc finger domain protein 2B (Homo sapiens) (Q9UIF8 whole entry, looked up, the tested form may be a part): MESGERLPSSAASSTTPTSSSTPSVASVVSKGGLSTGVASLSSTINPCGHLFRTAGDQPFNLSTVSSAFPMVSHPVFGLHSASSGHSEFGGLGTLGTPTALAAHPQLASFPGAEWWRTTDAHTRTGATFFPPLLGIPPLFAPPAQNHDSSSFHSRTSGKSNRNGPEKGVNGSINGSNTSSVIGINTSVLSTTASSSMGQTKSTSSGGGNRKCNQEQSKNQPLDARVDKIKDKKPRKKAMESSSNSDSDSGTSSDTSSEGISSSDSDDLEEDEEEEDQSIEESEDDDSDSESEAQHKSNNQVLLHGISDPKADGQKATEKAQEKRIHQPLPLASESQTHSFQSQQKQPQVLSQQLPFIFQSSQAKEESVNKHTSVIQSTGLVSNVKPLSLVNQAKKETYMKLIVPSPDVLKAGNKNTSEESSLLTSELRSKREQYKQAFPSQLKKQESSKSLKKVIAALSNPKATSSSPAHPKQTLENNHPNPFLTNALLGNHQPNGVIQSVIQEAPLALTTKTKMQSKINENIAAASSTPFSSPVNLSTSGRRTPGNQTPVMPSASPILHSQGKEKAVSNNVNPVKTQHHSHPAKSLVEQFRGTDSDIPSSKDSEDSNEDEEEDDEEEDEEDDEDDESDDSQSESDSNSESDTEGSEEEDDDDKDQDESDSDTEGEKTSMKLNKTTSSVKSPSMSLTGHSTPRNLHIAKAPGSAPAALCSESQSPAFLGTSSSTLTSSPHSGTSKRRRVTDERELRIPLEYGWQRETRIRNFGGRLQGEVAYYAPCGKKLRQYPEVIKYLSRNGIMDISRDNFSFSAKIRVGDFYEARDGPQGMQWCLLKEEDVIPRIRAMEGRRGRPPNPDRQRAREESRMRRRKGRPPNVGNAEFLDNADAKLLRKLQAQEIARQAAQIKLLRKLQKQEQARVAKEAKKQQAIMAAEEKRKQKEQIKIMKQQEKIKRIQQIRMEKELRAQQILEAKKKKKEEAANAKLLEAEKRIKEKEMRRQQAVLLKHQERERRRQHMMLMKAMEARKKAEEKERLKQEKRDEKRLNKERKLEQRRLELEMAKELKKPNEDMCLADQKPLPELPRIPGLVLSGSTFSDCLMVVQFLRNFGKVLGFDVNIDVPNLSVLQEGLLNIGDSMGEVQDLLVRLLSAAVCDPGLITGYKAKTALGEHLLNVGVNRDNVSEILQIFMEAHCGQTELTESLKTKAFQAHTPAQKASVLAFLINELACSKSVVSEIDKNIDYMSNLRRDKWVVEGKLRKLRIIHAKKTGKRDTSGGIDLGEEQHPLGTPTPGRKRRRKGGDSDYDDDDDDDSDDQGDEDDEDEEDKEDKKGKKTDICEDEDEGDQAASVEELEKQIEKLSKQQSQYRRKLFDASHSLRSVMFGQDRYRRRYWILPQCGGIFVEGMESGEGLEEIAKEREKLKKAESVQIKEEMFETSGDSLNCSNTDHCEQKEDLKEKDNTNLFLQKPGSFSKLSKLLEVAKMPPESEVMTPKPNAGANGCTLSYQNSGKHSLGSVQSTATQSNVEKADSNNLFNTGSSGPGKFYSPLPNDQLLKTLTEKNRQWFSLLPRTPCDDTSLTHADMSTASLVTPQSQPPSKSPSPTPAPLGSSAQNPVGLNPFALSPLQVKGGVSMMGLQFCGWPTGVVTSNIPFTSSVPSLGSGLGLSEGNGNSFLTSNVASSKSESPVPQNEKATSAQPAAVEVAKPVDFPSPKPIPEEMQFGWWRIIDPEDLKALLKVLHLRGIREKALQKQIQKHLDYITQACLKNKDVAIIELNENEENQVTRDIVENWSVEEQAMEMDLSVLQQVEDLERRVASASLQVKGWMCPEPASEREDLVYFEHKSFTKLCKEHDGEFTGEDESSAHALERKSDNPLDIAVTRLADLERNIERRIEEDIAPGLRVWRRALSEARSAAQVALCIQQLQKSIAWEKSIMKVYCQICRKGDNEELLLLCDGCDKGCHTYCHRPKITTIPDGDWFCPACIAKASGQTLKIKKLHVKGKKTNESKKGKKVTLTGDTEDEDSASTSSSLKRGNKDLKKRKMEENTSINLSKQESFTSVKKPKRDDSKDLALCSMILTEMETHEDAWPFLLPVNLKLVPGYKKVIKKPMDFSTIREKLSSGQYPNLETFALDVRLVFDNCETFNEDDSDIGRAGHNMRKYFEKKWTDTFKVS
Summary of the method: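 BAZ2B (50 nM) with biotin-H3(5-23)K14Ac peptide (50 nM) in PBS pH 7.4, 0.01% Tween-20, preformed 30 min, then compound 30 min at room temperature; top concentration 110uM. AlphaScreen streptavidin donor/nickel chelate acceptor beads (10 ug/mL final), 20 min dark, signal read.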
Note: nearly all actives have a fitted effect of over 60% in size.
Potency is the fitted concentration of half-maximal effect.

Potency, active:
Cc1cccc(N2CCN(c3ccc(NC(=O)/C=C\C(=O)O)cc3)CC2)c1 35.5 µM
COc1ccccc1/C=N/N1CCN(Cc2ccccc2Cl)CC1 44.7 µM
C/C(=C\C(=O)c1cccnc1)Nc1ccc(C)c(C)c1 50.1 µM
CCCOc1ccc(/C(O)=C2/C(=O)C(=O)N(CCN(C)C)C2c2ccc(OC)c(OC)c2)cc1 (stereo not drawn) 79.4 µM
C[N+]1(CCNC(=O)/C=N/O)CCCCC1 79.4 µM
Cc1ccccc1C(=O)Nc1ccc(N2CCCCCC2)cc1 31.6 µM
O=c1[nH]n2c(=O)c3c([nH]c2c1N=Nc1ccccc1)CCC3 39.8 µM
CS(=O)(=O)C1=NN2C(=N)/C(=C\c3ccc(OCCOc4ccccc4)cc3)C(=O)N=C2S1 50.1 µM
Cc1cc(C)c(C2C3=C(Nc4c2c(C)nn4-c2ccccn2)c2ccccc2C3=O)c(C)c1 (stereo not drawn) 10 µM
O=C1CSC(=S)N1/N=C/c1ccc(O)c([N+](=O)[O-])c1 50.1 µM
CN=c1scc(-c2cc(OC)ccc2OC)n1/N=C/c1c(C)[nH]c2ccccc12 35.5 µM
COc1cc2c(cc1O)[C@H](Cc1ccc(Oc3cc(C[C@@H]4NCCc5cc(OC)c(O)cc54)ccc3O)cc1)NCC2 39.8 µM
O=[N+]([O-])c1ccccc1Nc1ccc(O)cc1 39.8 µM

Potency, inactive:
CCCC(=O)C1=C(N(C)c2ccccc2)CC(C)(C)C(C(=O)OC)C1=O (stereo not drawn)
Cc1ccc(C2c3[nH]c4ccccc4c3CCN2C(=O)c2cccc(C)c2)cc1 (stereo not drawn)
COc1ccc(N2CC(NS(=O)(=O)c3ccc4ccccc4c3)CC2=O)cc1 (stereo not drawn)
CCc1ccc(NC(=O)CN2C(=O)C(c3ccccc3)=NC23CCCCCC3)cc1
Cc1ccc(NC(=O)CN2C(=O)C(c3ccc(F)cc3)=NC23CCCCCC3)c(C)c1
O=C(CSc1nc2c(c(=O)[nH]1)CN(Cc1ccc3c(c1)OCO3)CC2)Nc1cc(F)ccc1F
COc1ccc(CNC(=O)c2cc3cccc(OC)c3oc2=O)cc1
CCCNC(=O)c1ccc(Cn2c(SCC(N)=O)nc3ccccc3c2=O)cc1
Cc1cccc(C(=O)Nc2ccc(-c3nc4ccccc4s3)c(C)c2)c1
CS(=O)(=O)N(CC(=O)N1CCN(Cc2ccccc2)CC1)c1ccc2c(c1)OCCO2
CC(=O)c1ccc(NC(=O)CSc2c(C(C)C)cnc3c2c(=O)n(C)c(=O)n3C)cc1
CN(C(=O)CSc1nnc(NC(=O)Nc2ccccc2)s1)c1ccccc1
COc1ccc(/C=C(\C#N)C(=O)OCC(=O)N(C)C2CCS(=O)(=O)C2)cc1 (stereo not drawn)
O=C(CCn1c(=O)c2sccc2n(Cc2ccc(F)cc2)c1=O)NCc1ccc2c(c1)OCO2
Cc1ccc(N(C)C(=O)C2CCN(S(=O)(=O)c3ccc4c(c3)CCCN4C(=O)C3CCC3)CC2)cc1
Cc1ccc(CCNC(=O)c2ccc(CNS(=O)(=O)c3ccc(C)cc3)cc2)cc1
CSc1ccc(C2C(C(=O)Nc3ccccc3)=C(C)Nc3nc4ccccc4n32)cc1 (stereo not drawn)
CN(C(=O)CSc1nc2ccc(NC(=O)COc3ccccc3)cc2s1)c1ccccc1
CCN1CCN(c2ncc3c(n2)CC(c2ccccc2O)CC3=O)CC1 (stereo not drawn)
Cc1ccccc1CCNC(=O)C1CCN(c2nc3ccccc3nc2C(F)(F)F)CC1
O=C(CCn1c(=O)c2ccccc2n(Cc2ccc(Cl)cc2)c1=O)NCc1ccc2c(c1)OCO2
Cc1cc(C)cc(NS(=O)(=O)c2ccc(-c3cc(C)no3)s2)c1
O=C(Nc1nc(-c2cccnc2)cs1)c1ccccc1F
O=C(CSc1oc(-c2ccco2)nc1S(=O)(=O)c1ccc(Cl)cc1)c1ccccc1
Cc1ccc(Cl)cc1N1CCN(C(=O)C2CCC(CNS(=O)(=O)c3cccs3)CC2)CC1 (stereo not drawn)
COc1ccc(OCCn2cc(C(=O)C3CCCCC3)c3ccccc32)cc1
CCOC(=O)CCc1c(C)c2ccc(OCc3nn[nH]n3)c(C)c2oc1=O
Cc1cccc(NC(=S)NCCc2ccc(Cl)cc2)c1C
Cc1ccc(C(=O)NNC(=O)c2cccs2)cc1
O=C(Nc1cc(Cl)cc(Cl)c1)c1ccc2c(c1)N(Cc1cccc(Cl)c1)C(=O)c1ccccc1S2=O (stereo not drawn)
Cc1cc2nc(-c3ccc(NC(=O)c4cc5ccccc5o4)cc3)oc2cc1C
CCCN1CCc2nc(N3CCN(C)CC3)ncc2C1
Cc1ccc(C(=O)N2CCc3cc(CNC(=O)c4ccc(Br)cc4)ccc32)cc1
COc1ccc(-c2nc(S(=O)(=O)c3ccccc3)c(N3CCCCC3)o2)cc1
O=C(c1ccccc1F)N1CCC(c2nc3c(nnn3Cc3cccc(F)c3)c(=O)[nH]2)CC1
O=C(Nc1ccc2nc(SCCOc3ccccc3Cl)sc2c1)c1ccco1
O=C(C1=C(O)C(=O)N(Cc2ccccc2)C1c1ccco1)c1ccco1 (stereo not drawn)
CC1CCCCN1CC(=O)N1CCCc2c1c(=O)oc1ccc(OCc3ccccc3)cc21 (stereo not drawn)
CCOC(=O)C1=C(C)NC(SC)=NC1c1ccccc1 (stereo not drawn)
O=C(CCC1N=C2c3ccccc3N=C(SCc3ccccc3F)N2C1=O)NCCc1ccccc1 (stereo not drawn)
O=C(Nc1ccc(C(=O)O)c(O)c1)c1ccccc1
O=C(CSc1ncc(-c2ccccc2)[nH]1)Nc1ccc(F)cc1F
CC1Cc2cc(S(=O)(=O)CCC(=O)NCc3ccc(Cl)cc3)ccc2N1C(=O)C1CC1 (stereo not drawn)
CCc1ccc(S(=O)(=O)n2ccnc2)cc1
O=C(CSc1nc2ccccc2nc1Cc1ccccc1)N1CCCCC1
COc1cccc(/C=C2\SC(=N)N(c3ccc(F)cc3)C2=O)c1
COc1cccc(Cn2c(SCc3ccc(C(=O)N4CCCCC4)cc3)nc3ccncc32)c1
COc1ccc(NC(=O)C(=O)NCc2ccco2)cc1
O=S(=O)(c1ccc(NC(=S)NN=C(C2CC2)C2CC2)cc1)N1CCOCC1
CCCCCn1c(CCCNC(=O)c2ccccc2OC)nc2ccccc21
